For 42 compounds, Potency results are on record in PubChem BioAssay (NCATS).

A short description of experiment [1]: qHTS for Inhibitors of the Functional Ribonucleoprotein Complex (vRNP) of Lassa (LASV) Arenavirus: LASV Primary Screen - GLuc reporter signal (AID 1347082). Further: nearly all actives have a fitted effect of over 60% in size.
The nature of experiment [2]: qHTS for Inhibitors of the Functional Ribonucleoprotein Complex (vRNP) of Lassa (LASV) Arenavirus: Viability assay - alamar blue signal for LASV Primary Screen (AID 1347083). Further: nearly all actives have a fitted effect of over 80% in size.
Experiment [3] in a line: qHTS for Inhibitors of the Functional Ribonucleoprotein Complex (vRNP) of Lymphocytic Choriomeningitis Arenaviruses (LCMV): Viability assay - alamar blue signal for LCMV Primary Screen (AID 1347085; further: nearly all actives have a fitted effect of over 80% in size). (In general: qHTS replaces the single test concentration by a dilution series.)

Inconclusive results are not listed. The source made the active and inactive calls. The call rests on the fitted dose curve; tested in HEK293 reporter line.
Potency means the concentration at half of the fitted maximal effect.

For the compound `O=[N+]([O-])c1cncn1CCN1CCOCC1`, the Potency result in experiment [1], in experiment [2] and in experiment [3] was “inactive” each time.
In the case of `Cc1c(NC(=O)c2cccnc2)c(=O)n(-c2ccccc2)n1C`, the Potency result in experiment [1], in experiment [2] and in experiment [3] was “inactive” throughout.
For `CCCCCCCN(CC)CCCC(O)c1ccc(NS(C)(=O)=O)cc1` (stereo unspecified), the Potency result in experiment [1], in experiment [2] and in experiment [3] was “inactive” in each case.
Regarding `CN1[C@@H]2CCC[C@@H]1CC(NC(=O)c1nn(C)c3ccccc13)C2` (stereo partly specified), the Potency entry in experiment [1], in experiment [2] and in experiment [3] was “inactive” each time.
On to `Nc1ccc(C(=O)Oc2ccccc2)c(O)c1`, for which the Potency entry in experiment [1], in experiment [2] and in experiment [3] was “inactive” each time.
Turning to `CC(=O)NS(=O)(=O)c1ccc(N)cc1`, the Potency entry in experiment [1], in experiment [2] and in experiment [3] was “inactive” in each case.
Take `CN1C[C@@H]2C[C@H]1CN2c1cc2c(cc1F)c(=O)c(C(=O)O)cn2C1CC1`: the Potency result in experiment [1], in experiment [2] and in experiment [3] was “inactive” each time.
In the case of `O=C1OC(CCN2CCCCC2)OC1(c1ccccc1)c1ccccc1` (stereo unspecified), the Potency result in experiment [1], in experiment [2] and in experiment [3] was “inactive” in each case.
In the case of `C#CCC(Cc1cnc2nc(N)nc(N)c2n1)c1ccc(C(=O)N[C@@H](CCC(=O)O)C(=O)O)cc1` (stereo partly specified), the Potency in experiment [1] was 544 nM (active); in experiment [2] it was 273 nM (active); in experiment [3] it was 217 nM (active).
As for `Clc1cccc(C(c2ccc3nc[nH]c3c2)n2ccnc2)c1` (stereo unspecified), the Potency entry in experiment [1], in experiment [2] and in experiment [3] was “inactive” in each case.
Turning to `O=C(O)CN1C(=O)c2cccc3cccc(c23)C1=O`, the Potency result in experiment [1], in experiment [2] and in experiment [3] was “inactive” each time.
Turning to `CCCCOC(=O)CC(CC(=O)OCCCC)(OC(C)=O)C(=O)OCCCC`, the Potency entry in experiment [1], in experiment [2] and in experiment [3] was “inactive” in each case.
As for `CCOC(=O)/C=C(C)/C=C/C=C(C)/C=C/c1c(C)cc(OC)c(C)c1C`, the Potency result in experiment [1], in experiment [2] and in experiment [3] was “inactive” in each case.
Take `CC(=O)OCC(=O)[C@@]1(O)[C@H](OC(C)=O)C[C@H]2[C@@H]3CCC4=CC(=O)C=C[C@]4(C)[C@@]3(F)[C@@H](O)C[C@@]21C`: the Potency entry in experiment [1], in experiment [2] and in experiment [3] was “inactive” throughout.
Take `Cc1cc(C)nc(NS(=O)(=O)c2ccc(N)cc2)n1`: the Potency result in experiment [1], in experiment [2] and in experiment [3] was “inactive” each time.
As to `CCN1CCCC1CNC(=O)c1cc(S(=O)(=O)CC)c(N)cc1OC` (stereo unspecified), the Potency entry in experiment [1], in experiment [2] and in experiment [3] was “inactive” throughout.
Regarding `O=C1c2ccccc2C(=O)c2c1ccc(O)c2O`, the Potency entry in experiment [1], in experiment [2] and in experiment [3] was “inactive” in each case.
Consider `ClCCN1CCCC1`, for which the Potency result in experiment [1], in experiment [2] and in experiment [3] was “inactive” throughout.
For the compound `COc1cc(/C=C/C(=O)O[C@H]2CC[C@]34C[C@]35CC[C@]3(C)[C@@H]([C@H](C)CCC=C(C)C)CC[C@@]3(C)[C@@H]5CC[C@H]4C2(C)C)ccc1O`, the Potency entry in experiment [1], in experiment [2] and in experiment [3] was “inactive” in each case.
In the case of `CC1(C)OC(=O)NC1=O`, the Potency entry in experiment [1], in experiment [2] and in experiment [3] was “inactive” throughout.
As to `Cc1c(C(C)C)c(=O)n(-c2ccccc2)n1C`, the Potency entry in experiment [1], in experiment [2] and in experiment [3] was “inactive” each time.
As to `Cc1nnc(NS(=O)(=O)c2ccc(N)cc2)s1`, the Potency result in experiment [1], in experiment [2] and in experiment [3] was “inactive” in each case.
For `CCCCCCCCCCCCCCCCCC(=O)OCC(O)CO` (stereo unspecified), the Potency result in experiment [1], in experiment [2] and in experiment [3] was “inactive” in each case.
For the compound `Cc1ccccc1C(=O)N1CC/C(=N\OS(=O)(=O)O)c2ccc(Cl)cc21`, the Potency entry in experiment [1], in experiment [2] and in experiment [3] was “inactive” throughout.
As for `CCN1CCC[C@H]1CNC(=O)c1c(OC)ccc(Br)c1OC`, the Potency entry in experiment [1], in experiment [2] and in experiment [3] was “inactive” throughout.
On to `Cc1c(C)c2c(c(C)c1O)CCC(C)(COc1ccc(CC3SC(=O)NC3=O)cc1)O2` (stereo unspecified), for which the Potency result in experiment [1], in experiment [2] and in experiment [3] was “inactive” in each case.
In the case of `CN(C)CCc1c[nH]c2ccc(Cn3cncn3)cc12`, the Potency result in experiment [1], in experiment [2] and in experiment [3] was “inactive” in each case.
As for `CO[C@@]1(NC(=O)Cc2cccs2)C(=O)N2C(C(=O)O)=C(COC(N)=O)CS[C@@H]21`, the Potency entry in experiment [1], in experiment [2] and in experiment [3] was “inactive” in each case.
As for `Nc1ncnc(Nc2ccccc2)n1`, the Potency entry in experiment [1], in experiment [2] and in experiment [3] was “inactive” throughout.
In the case of `C=CCn1c(=O)n([C@@H]2O[C@H](CO)[C@@H](O)[C@H]2O)c2nc(N)[nH]c(=O)c21`, the Potency entry in experiment [1], in experiment [2] and in experiment [3] was “inactive” each time.
With `CC(C)NCC(O)c1cc(O)cc(O)c1` (stereo unspecified), the Potency entry in experiment [1], in experiment [2] and in experiment [3] was “inactive” each time.
Regarding `Oc1ccc(OCc2ccccc2)cc1`, the Potency result in experiment [1], in experiment [2] and in experiment [3] was “inactive” each time.
On to `CCC1=C(C)CN(C(=O)NCCc2ccc(S(=O)(=O)NC(=O)NC3CCC(C)CC3)cc2)C1=O` (stereo unspecified), for which the Potency result in experiment [1], in experiment [2] and in experiment [3] was “inactive” in each case.
For the compound `O=C(c1ccccc1)C(O)c1ccccc1` (stereo unspecified), the Potency result in experiment [1], in experiment [2] and in experiment [3] was “inactive” each time.
In the case of `O=C(Oc1ccccc1C(=O)O)c1ccccc1O`, the Potency entry in experiment [1], in experiment [2] and in experiment [3] was “inactive” throughout.
Turning to `Cc1c(NC(C)C)c(=O)n(-c2ccccc2)n1C`, the Potency entry in experiment [1], in experiment [2] and in experiment [3] was “inactive” each time.
As for `C/C=C/C=N/NC(=O)c1ccncc1`, the Potency result in experiment [1], in experiment [2] and in experiment [3] was “inactive” each time.
Turning to `Oc1ccccc1C=NCc1ccccc1`, the Potency entry in experiment [1], in experiment [2] and in experiment [3] was “inactive” in each case.
As to `COC(=O)C1=C(C)NC(C)=C(C(=O)OCCc2ccc(N3CCN(C(c4ccccc4)c4ccccc4)CC3)cc2)C1c1cccc([N+](=O)[O-])c1` (stereo unspecified), the Potency entry in experiment [1], in experiment [2] and in experiment [3] was “inactive” throughout.
For the compound `NCCS(=O)(=O)O`, the Potency entry in experiment [1], in experiment [2] and in experiment [3] was “inactive” in each case.
`Cc1ccc(-c2ncc(Cl)cc2-c2ccc(S(C)(=O)=O)cc2)cn1`: the Potency entry in experiment [1], in experiment [2] and in experiment [3] was “inactive” each time.
In the case of `C[C@@H]1O[C@@H](OC[C@H]2O[C@@H](Oc3c(-c4ccc(O)c(O)c4)oc4cc(O)cc(O)c4c3=O)[C@H](O)[C@@H](O)[C@@H]2O)[C@H](O)[C@H](O)[C@H]1O`, the Potency result in experiment [1], in experiment [2] and in experiment [3] was “inactive” throughout.
